Assay outcomes: PubChem BioAssay, several laboratories
FAS TE block – FAS thioesterase (human) inhibition; inhibition, % at 15 µM; recombinant FAS-TE, OMFH fluorogenic substrate, fluorescence endpoint; 360,000 compounds, 0.67% hits; AID 602261; P49327;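 active = compounds whose normalised, plate-corrected inhibition of enzyme fluorescence in the single-dose primary screen is 50% or more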;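 also: 0% = DMSO with enzyme and 100% = substrate without enzyme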
Neddyl block – inhibitors of human cullin neddylation. P61081+Q13564. TR-FRET cullin neddylation, biochemical. calls only at 25 µM. 360,000 compounds, 0.58% hits. AID 651699; in the data active = inhibition above about 36%
proKLK7 act – activates the human kallikrein-7 zymogen; P49862; purified proKLK7, EDANS-DABCYL substrate fluorescence; 100% is mature enzyme control, 0% vehicle; activation, % at 7 µM; 370,000 compounds, 0.9% hits; AID 652039;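 active = activation above the mean of all tested compounds plus 3 SD, computed per campaign excluding outliers beyond control limits, cut at about 13% in these data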
PfG6PD inh – PfG6PD (Plasmodium falciparum) enzyme inhibition; PfGluPho enzyme, NADPH resazurin-diaphorase fluorescence; inhibition, % at 20 µM; 350,000 compounds, 0.78% hits;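 active = inhibition reaching at least a set limit at 20 µM in the primary screen, cut at about 59% in these data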;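 also: 0% = DMSO wells with substrate and 100% = DMSO wells lacking glucose-6-phosphate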
PfG6PD confirm – confirmation of Plasmodium falciparum G6PD inhibitors; shares compounds with PfG6PD inh; 2,400 compounds, 34% hits; recombinant PfGluPho, NADPH-diaphorase-resazurin fluorescence; inhibition, % at 20 µM;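 active = inhibition of at least 50% at 20 µM in any single replicate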;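 also: 0% = DMSO with substrate and 100% = DMSO lacking glucose-6-phosphate substrate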
Diaph ctr 10uM – counter-screen for P. falciparum G6PD inhibitors: diaphorase inhibitors, oxidizers; diaphorase-coupled resazurin reduction, fluorescence, NADPH 10 uM; 820 compounds, 39% hits; shares compounds with PfG6PD inh; inhibition, % at 20 µM;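 active = average inhibition reaching 50% or more with the compound at 20 µM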;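 also: resorufin red fluorescence formed as diaphorase reduces resazurin using NADPH; 0% = DMSO with enzyme and 100% = DMSO without enzyme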
Diaph ctr 30uM – diaphorase inhibition or oxidation at 30 uM NADPH | shares compounds with PfG6PD inh | Diaphorase/resazurin coupled assay, resorufin fluorescence | inhibition, % at 20 µM | 820 compounds, 29% hits | AID 504863;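 active = inhibition averaging 50% or more, tested at 20 µM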;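 also: 0% = DMSO with enzyme and 100% = DMSO wells lacking diaphorase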
Active calls of the source: *. An excerpt weighted towards active compounds, which were near 2.7% of everything screened.

What do the screens show for `N#CC1=C2SCN(c3ccc(F)cc3)CN2C(=O)CC1c1cccc(F)c1` (stereo not given)?
FAS TE block: 0.8; Neddyl block: inactive; proKLK7 act: 0.0; PfG6PD inh: 68.8*; PfG6PD confirm: 25.2

Results for CC(=O)Oc1ccc(-c2csc(Nc3ccc(S(N)(=O)=O)cc3)n2)cc1 ?
FAS TE block: 6.1; Neddyl block: inactive; proKLK7 act: -0.4; PfG6PD inh: 61.5*; PfG6PD confirm: 11.3

What do the screens show for `Cc1cc(N2CCN(c3ccccc3)CC2)nc2ccccc12`?
FAS TE block: 25.6; Neddyl block: inactive; proKLK7 act: 0.7; PfG6PD inh: 9.5

How did O=C(NCC1CCN(C(=O)C(=O)c2cc3ccccc3o2)CC1)c1ccc2c(c1)OCO2 do in these assays?
proKLK7 act: 0.2

How did Cn1c(=N)n(CC(O)c2cccc3ccccc23)c2ccccc21 (stereo not given) do in these assays?
FAS TE block: -5.9; Neddyl block: inactive; proKLK7 act: -0.1; PfG6PD inh: 79.5*; PfG6PD confirm: 62.5*; Diaph ctr 10uM: 62.7*; Diaph ctr 30uM: 51.5*

What do the screens show for `COC(=O)CCC(=O)OC1(C)C(=O)C=C2C=C(C3CC3)N(CCc3c[nH]c4ccccc34)C=C2C1=O` (stereo not given)?
FAS TE block: -9.3; Neddyl block: inactive; proKLK7 act: 2.3; PfG6PD inh: 64.9*; PfG6PD confirm: 38.4

How did Cc1cc(C)c(S(=O)(=O)Nc2ccccc2-c2ccccc2)c(C)c1 do in these assays?
FAS TE block: 37.1; Neddyl block: inactive; proKLK7 act: 0.6; PfG6PD inh: 85.1*; PfG6PD confirm: 8.0

Results for CN(C)c1ccc(C(=S)N2CCN(c3ccc([N+](=O)[O-])cc3)CC2)cc1 ?
FAS TE block: 23.6; Neddyl block: inactive; proKLK7 act: -0.3; PfG6PD inh: 60.1*; PfG6PD confirm: 31.3

What do the screens show for `COC(=O)CCC(=O)OC1(C)C(=O)C=C2C=C(C3CC3)N(CCc3ccccn3)C=C2C1=O` (stereo not given)?
FAS TE block: -12.6; Neddyl block: inactive; proKLK7 act: -0.8; PfG6PD inh: 62.5*; PfG6PD confirm: 25.7

Results for COc1cc(-c2cc3nc(NCc4cccc(Cl)c4)ccn3n2)cc(OC)c1OC ?
FAS TE block: 17.5; proKLK7 act: 0.0

Results for CCN(CC)c1ccc(NC(=O)c2ccccc2F)cc1S(=O)(=O)Nc1ccccc1OC ?
FAS TE block: 12.5; Neddyl block: inactive; proKLK7 act: 0.4; PfG6PD inh: 52.3

What do the screens show for `Cc1cccc(C2=NN(c3ccccc3)[C@H](CO)[C@H]2c2ccc(F)cc2)c1`?
FAS TE block: 23.6; proKLK7 act: -32.2; PfG6PD inh: 30.3

Results for O=C(Nc1cccc([N+](=O)[O-])c1)c1cc2ccccc2cc1O ?
FAS TE block: 10.7; Neddyl block: inactive; proKLK7 act: -0.1; PfG6PD inh: 72.6*; PfG6PD confirm: 11.4

How did CCOC(=O)c1sc2nc(-c3ccco3)c3c(c2c1N)CC(C)(C)OC3 do in these assays?
FAS TE block: 6.3; Neddyl block: inactive; proKLK7 act: -0.5; PfG6PD inh: 64.5*; PfG6PD confirm: 9.9

What do the screens show for `O=C(NCCc1ccccc1)OCc1cn(Cc2c(F)cccc2F)nn1`?
proKLK7 act: -0.3

Results for Nc1nnc(-c2ccco2)s1 ?
FAS TE block: -9.1; Neddyl block: inactive; proKLK7 act: 0.1; PfG6PD inh: 17.9

Results for CCCc1c(-c2ccc(Cl)cc2)ncn1Cc1cccc(-c2ccccc2)c1 ?
Neddyl block: inactive; proKLK7 act: 1.6

Results for Cc1cc(C(=O)Cn2nnc3ccccc3c2=O)c(C)n1-c1ccccc1F ?
FAS TE block: 11.9; Neddyl block: inactive; proKLK7 act: 1.3; PfG6PD inh: 64.9*; PfG6PD confirm: 19.4

Results for O=C(CSc1ncn(-c2ccccc2)n1)N1CCc2ccccc21 ?
FAS TE block: 1.5; Neddyl block: inactive; proKLK7 act: 0.6; PfG6PD inh: 60.4*; PfG6PD confirm: 6.3

Results for C#CCn1c(=NC(=O)c2ccc(S(=O)(=O)N3CCc4ccccc4C3)cc2)sc2cc(S(N)(=O)=O)ccc21 ?
FAS TE block: -7.6; Neddyl block: inactive; PfG6PD inh: 10.6

Results for CN(C)S(=O)(=O)c1ccc(Cl)c(NC(=O)C2CCN(S(=O)(=O)c3cccs3)CC2)c1 ?
FAS TE block: 29.4; Neddyl block: inactive; proKLK7 act: -0.6; PfG6PD inh: 60.5*; PfG6PD confirm: 30.7

How did Cc1cc(C(=O)N/N=C/c2cccc([N+](=O)[O-])c2)c(C)n1-c1ccccc1 do in these assays?
FAS TE block: -5.6; Neddyl block: inactive; proKLK7 act: 0.3; PfG6PD inh: 59.7*; PfG6PD confirm: 28.4

What do the screens show for `O=C1NC(=O)C(Cc2ccccc2)(c2ccccc2)N1` (stereo not given)?
FAS TE block: -7.4; Neddyl block: inactive; proKLK7 act: 0.3; PfG6PD inh: 4.5

How did Cc1ccc(C)c(CN2C(=O)c3ccccc3S(=O)(=O)c3ccc(C(=O)N4CCN(C)CC4)cc32)c1 do in these assays?
FAS TE block: 2.2; Neddyl block: inactive; proKLK7 act: 0.4; PfG6PD inh: 3.2

What do the screens show for `COc1ccccc1C/C(N)=N/OC(=O)c1cccc([N+](=O)[O-])c1`?
FAS TE block: 29.1; Neddyl block: inactive; proKLK7 act: -0.6; PfG6PD inh: -21.0

What do the screens show for `Cc1nnc(SCC(=O)c2cc(C)n(-c3ccc4c(c3)OCO4)c2C)s1`?
FAS TE block: 10.3; Neddyl block: inactive; proKLK7 act: -0.3; PfG6PD inh: 97.7*; PfG6PD confirm: 68.8*; Diaph ctr 10uM: 56.1*; Diaph ctr 30uM: 42.2

How did C=CCOC(=O)N1CCN(C(=O)c2ccc3nc(C)n(C4CCCC4)c3c2)CC1 do in these assays?
proKLK7 act: -0.5

Results for COc1ccc(C(NC(=O)C2CCN(Cc3ccc(Oc4ccccc4)cc3)CC2)c2ccccc2C)cn1 (stereo not given) ?
FAS TE block: 14.1; Neddyl block: inactive; proKLK7 act: -0.2

How did Cc1ccc2c(CN3CCN(Cc4ccc5c(c4)OCO5)CC3)cc(=O)oc2c1C do in these assays?
FAS TE block: 20.0; Neddyl block: inactive; proKLK7 act: 0.7; PfG6PD inh: 9.7

How did O=C(NC1=C(NC2CCS(=O)(=O)C2)C(=O)c2ccccc2C1=O)c1ccccc1 (stereo not given) do in these assays?
FAS TE block: 9.2; Neddyl block: inactive; proKLK7 act: -0.6; PfG6PD inh: 103.8*; PfG6PD confirm: 95.4*; Diaph ctr 10uM: 98.2*; Diaph ctr 30uM: 90.0*

Results for Cc1ccc(/C(C#N)=C\c2ccc(N3CCOCC3)o2)cc1 ?
FAS TE block: 4.1; Neddyl block: inactive; proKLK7 act: -0.4; PfG6PD inh: 72.2*; PfG6PD confirm: -1.7

What do the screens show for `O=C(CSc1ccc(Cl)cc1)N/N=C/c1cccnc1`?
FAS TE block: -1.0; Neddyl block: inactive; proKLK7 act: 0.0; PfG6PD inh: 63.0*; PfG6PD confirm: 35.6
